Whole data set: some 2,900 compounds, median “NF-kB SEAP reporter activity, fold change vs agonist alone” near 0.99, cut for the highest 2% near 2.6. Many of the other results were omitted from the sample, so the highest values are more common in it than they were.

Assay [1] has as its system RAW-Dual. The assay can be described thus: NF-kB SEAP reporter activity, fold change vs agonist alone; cytotoxicity flag (confluency mask): not cytotoxic; higher = enhanced NF-kB activity. The procedure, abridged:
(§1)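 Library stock was pin-tooled at 50 nL into 384-well plates of RAW-Dual macrophages (50,000 cells/well, DMEM), followed 1 h later by a PRR agonist, and the cells were kept at 37 °C, 5% CO2. Supernatant collected after 20 hours was read for IRF by QuantiLuc luminescence and for NF-κB by QuantiBlue absorbance at 620 nm. Reporter activity is fold change over agonist-alone wells, and a well counted as cytotoxic when its IncuCyte confluency was below 70% of agonist controls in both mask sets.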

The subject of assay [2] is RAW-Dual. Nature of the assay: NF-kB SEAP reporter activity, fold change vs agonist alone; higher = enhanced NF-kB activity. The gist of the method:
as §1

Assay [3] deals with RAW-Dual. The assay can be described thus: NF-kB SEAP reporter activity, fold change vs agonist alone; cytotoxicity flag (confluency mask): cytotoxic (confluency <70% of control); higher = enhanced NF-kB activity. The procedure, abridged: as §1
The mark [4] stands for this setting: agonist: ODN 1826 (TLR9) 0.5 ug/mL.
Setting [5] is: agonist: Pam2CSK4 (TLR2/6) 0.1 ug/mL.
[6] abbreviates: agonist: Pam3CSK4 (TLR2/1) 0.1 ug/mL.
Setting [7] is: library stock concentration (final ~1000-fold dilution): 10 mM, cytotoxicity flag (confluency mask): not cytotoxic, agonist: Imiquimod (TLR7) […].
[8] abbreviates: library stock concentration (final ~1000-fold dilution): 10 mM, cytotoxicity flag (confluency mask): not cytotoxic, agonist: MPLA (TLR4) […].
Setting [9] is: library stock concentration (final ~1000-fold dilution): 10 mM, cytotoxicity flag (confluency mask): cytotoxic (confluency <70% of control), agonist: Imiquimod (TLR7) […].
Setting [10] is: library stock concentration (final ~1000-fold dilution): 10 mM, cytotoxicity flag (confluency mask): cytotoxic (confluency <70% of control), agonist: MPLA (TLR4) […].

In the case of `CC(C)CC(NC(=O)C(CCc1ccccc1)NC(=O)CN1CCOCC1)C(=O)NC(Cc1ccccc1)C(=O)NC(CC(C)C)C(=O)C1(C)CO1` (configuration not stated) (library stock concentration (final ~1000-fold dilution): 10 mM), the “NF-kB SEAP reporter activity” value in the assay on RAW-Dual [1] (agonist: LPS (TLR4) 0.1 ug/mL) turned out to be 0.318; with RAW-Dual [1] (setting [4]), 1.18; in the assay with RAW-Dual [1] (setting [5]), 0.683; with RAW-Dual [1] (setting [6]), 0.456.

Turning to `CC(C)CC(NC(=O)C(CCc1ccccc1)NC(=O)CN1CCOCC1)C(=O)NC(Cc1ccccc1)C(=O)NC(CC(C)C)C(=O)C1(C)CO1` (configuration not stated), the figures for the “NF-kB SEAP reporter activity” value in the assay with RAW-Dual [2] (setting [7]) and with RAW-Dual [2] (setting [8]) were 2.33 and 0.832, respectively.

Regarding `CCc1c(N(CC)C2CCOCC2)cc2oc(C3CCN(C(C)C)CC3)cc2c1C(=O)NCc1c(C)cc(C)[nH]c1=O`, the “NF-kB SEAP reporter activity” value was 1.34 with RAW-Dual [2] (setting [7]) and 1.04 in the assay on RAW-Dual [2] (setting [8]).

In the case of `CCc1c(N(CC)C2CCOCC2)cc2oc(C3CCN(C(C)C)CC3)cc2c1C(=O)NCc1c(C)cc(C)[nH]c1=O` (library stock concentration (final ~1000-fold dilution): 10 mM), the “NF-kB SEAP reporter activity” value in the assay with RAW-Dual [1] (agonist: LPS (TLR4) 0.1 ug/mL) is 1.13; in the assay on RAW-Dual [1] (setting [4]), 0.983; in the assay on RAW-Dual [1] (setting [5]), 1.04; in the assay on RAW-Dual [1] (setting [6]), 0.941.

Consider `COCC(NC(=O)c1cnc(C)s1)C(=O)NC(COC)C(=O)NC(Cc1ccccc1)C(=O)C1(C)CO1` (configuration not stated) (library stock concentration (final ~1000-fold dilution): 10 mM), for which the “NF-kB SEAP reporter activity” value was found to be 0.377 with RAW-Dual [1] (agonist: LPS (TLR4) 0.1 ug/mL), 1.25 with RAW-Dual [1] (setting [4]), 0.279 with RAW-Dual [1] (setting [5]) and 0.692 in the assay on RAW-Dual [1] (setting [6]).

For the compound `COCC(NC(=O)c1cnc(C)s1)C(=O)NC(COC)C(=O)NC(Cc1ccccc1)C(=O)C1(C)CO1` (configuration not stated), the entries for the “NF-kB SEAP reporter activity” value in the assay with RAW-Dual [2] (setting [7]) and in the assay with RAW-Dual [2] (setting [8]) were 2.34 and 1.21, respectively.

For `CC(C)(O)CNc1ncc(-c2ccnc(Nc3ccncc3)n2)c(CC2CC2)n1` (library stock concentration (final ~1000-fold dilution): 10 mM), the “NF-kB SEAP reporter activity” value was 4.13 in the assay with RAW-Dual [1] (agonist: LPS (TLR4) 0.1 ug/mL), 0.366 in the assay with RAW-Dual [1] (setting [4]), 0.814 with RAW-Dual [1] (setting [5]) and 1.66 in the assay with RAW-Dual [1] (setting [6]).

For `COc1cc(N2CCN(C)CC2)ccc1Nc1nccc(-c2cn(C)c3cnccc23)n1` (library stock concentration (final ~1000-fold dilution): 10 mM), the “NF-kB SEAP reporter activity” value with RAW-Dual [1] (agonist: LPS (TLR4) 0.1 ug/mL) was found to be 1.02; in the assay with RAW-Dual [1] (setting [4]), 0.192; in the assay with RAW-Dual [1] (setting [5]), 1.14; in the assay with RAW-Dual [1] (setting [6]), 1.44.

Consider `CC(C)(O)CNc1ncc(-c2ccnc(Nc3ccnc(Cl)c3)n2)c(CC2CC2)n1` (library stock concentration (final ~1000-fold dilution): 10 mM), for which the “NF-kB SEAP reporter activity” value stood at 5.81 in the assay with RAW-Dual [1] (agonist: LPS (TLR4) 0.1 ug/mL), 0.935 in the assay on RAW-Dual [1] (setting [4]), 1.41 in the assay with RAW-Dual [1] (setting [5]) and 1.8 in the assay with RAW-Dual [1] (setting [6]).

Take `CC(C)(O)CNc1ncc(-c2ccnc(Nc3ccncc3)n2)c(CC2CC2)n1`: the “NF-kB SEAP reporter activity” value amounted to 0.914 in the assay on RAW-Dual [2] (setting [7]) and 2.18 in the assay on RAW-Dual [2] (setting [8]).

On to `Nc1ncc(-c2ccnc(Nc3ccncc3)n2)c(CC2CC2)n1`, for which the “NF-kB SEAP reporter activity” value in the assay on RAW-Dual [2] (setting [9]) was 0.641; in the assay with RAW-Dual [2] (setting [10]) it was 2.13.

For `Cc1nc(N)sc1-c1ccnc(Nc2ccc(N3CCOCC3)cc2)n1`, the results for the “NF-kB SEAP reporter activity” value in the assay on RAW-Dual [2] (setting [7]) and in the assay with RAW-Dual [2] (setting [8]) were 0.996 and 1.39, respectively.

Take `CC(C)(O)CNc1ncc(-c2ccnc(Nc3ccnc(Cl)c3)n2)c(CC2CC2)n1`: the “NF-kB SEAP reporter activity” value in the assay on RAW-Dual [2] (setting [7]) was found to be 0.784; with RAW-Dual [2] (setting [8]), 2.07.

Consider `Cc1nc(N)sc1-c1ccnc(Nc2ccc(N3CCOCC3)cc2)n1` (library stock concentration (final ~1000-fold dilution): 10 mM), for which the “NF-kB SEAP reporter activity” value in the assay on RAW-Dual [1] (agonist: LPS (TLR4) 0.1 ug/mL) came to 0.713; in the assay on RAW-Dual [1] (setting [4]) it was 0.256; in the assay on RAW-Dual [1] (setting [5]), 0.401; in the assay on RAW-Dual [1] (setting [6]), 0.522.

`COc1cc(N2CCN(C)CC2)ccc1Nc1nccc(-c2cn(C)c3cnccc23)n1`: the “NF-kB SEAP reporter activity” value in the assay on RAW-Dual [2] (setting [7]) came out at 0.285; in the assay on RAW-Dual [2] (setting [8]), 1.58.

For `CC(C)(O)CNc1nc(Nc2ccnc(C(F)(F)F)c2)nc(-c2cccc(C(F)(F)F)n2)n1`, the “NF-kB SEAP reporter activity” value was determined as 1.19 in the assay on RAW-Dual [2] (setting [7]) and 1.28 in the assay on RAW-Dual [2] (setting [8]).

Consider `Nc1ncc(-c2ccnc(Nc3ccncc3)n2)c(CC2CC2)n1` (library stock concentration (final ~1000-fold dilution): 10 mM), for which the “NF-kB SEAP reporter activity” value in the assay with RAW-Dual [3] (agonist: LPS (TLR4) 0.1 ug/mL) worked out at 4.89; in the assay on RAW-Dual [3] (setting [4]), 0.424; with RAW-Dual [3] (setting [5]) it was 0.975; with RAW-Dual [3] (setting [6]), 1.51.

For the compound `CC(C)(O)CNc1nc(Nc2ccnc(C(F)(F)F)c2)nc(-c2cccc(C(F)(F)F)n2)n1` (library stock concentration (final ~1000-fold dilution): 10 mM), the “NF-kB SEAP reporter activity” value in the assay with RAW-Dual [1] (agonist: LPS (TLR4) 0.1 ug/mL) stood at 1.51; with RAW-Dual [1] (setting [4]) it was 1.61; in the assay on RAW-Dual [1] (setting [5]) it was 1.09; in the assay on RAW-Dual [1] (setting [6]), 1.59.

`CCNC1CC(C)S(=O)(=O)c2sc(S(N)(=O)=O)cc21.Cl` (configuration not stated) (library stock concentration (final ~1000-fold dilution): 10 mM water): the “NF-kB SEAP reporter activity” value was determined as 1.49 with RAW-Dual [1] (agonist: LPS (TLR4) 0.1 ug/mL), 1.13 with RAW-Dual [1] (setting [4]), 1.09 in the assay with RAW-Dual [1] (setting [5]) and 0.997 in the assay with RAW-Dual [1] (setting [6]).

With `CCNC1CC(C)S(=O)(=O)c2sc(S(N)(=O)=O)cc21.Cl` (configuration not stated), the “NF-kB SEAP reporter activity” value was determined as 0.908 with RAW-Dual [2] (library stock concentration (final ~1000-fold dilution): 10 mM water, cytotoxicity flag (confluency mask): not cytotoxic, agonist: Imiquimod (TLR7) […]) and 0.982 in the assay with RAW-Dual [2] (library stock concentration (final ~1000-fold dilution): 10 mM water, cytotoxicity flag (confluency mask): not cytotoxic, agonist: MPLA (TLR4) […]).

Consider `CCc1ccc(OCc2ccccc2C(=O)Nc2ccc3nc(C)cc(N)c3c2)cc1.Cl` (library stock concentration (final ~1000-fold dilution): 10 mM), for which the “NF-kB SEAP reporter activity” value came to 0.212 in the assay on RAW-Dual [3] (agonist: LPS (TLR4) 0.1 ug/mL), 0.198 in the assay on RAW-Dual [3] (setting [4]), 0.0939 with RAW-Dual [3] (setting [5]) and 0.336 in the assay on RAW-Dual [3] (setting [6]).

Consider `CCc1ccc(OCc2ccccc2C(=O)Nc2ccc3nc(C)cc(N)c3c2)cc1.Cl`, for which the figures for the “NF-kB SEAP reporter activity” value with RAW-Dual [2] (setting [9]) and in the assay with RAW-Dual [2] (setting [10]) were 0.265 and 0.216, respectively.

As to `CCCN1CCCCC1C(=O)Nc1c(C)cccc1C` (configuration not stated), the “NF-kB SEAP reporter activity” value in the assay with RAW-Dual [2] (setting [8]) stood at 1.09.

As for `CCCN1CCCCC1C(=O)Nc1c(C)cccc1C` (configuration not stated) (library stock concentration (final ~1000-fold dilution): 10 mM), the “NF-kB SEAP reporter activity” value in the assay with RAW-Dual [1] (agonist: LPS (TLR4) 0.1 ug/mL) came out at 1.03; in the assay with RAW-Dual [1] (setting [4]), 1.03; in the assay with RAW-Dual [1] (setting [5]), 0.952; with RAW-Dual [1] (setting [6]), 1.06.

Consider `Cc1ccc(C(=O)N(CCCN)C(c2nc3cc(Cl)ccc3c(=O)n2Cc2ccccc2)C(C)C)cc1` (configuration not stated) (library stock concentration (final ~1000-fold dilution): 10 mM), for which the “NF-kB SEAP reporter activity” value is 0.331 in the assay on RAW-Dual [3] (agonist: LPS (TLR4) 0.1 ug/mL), 0.254 in the assay with RAW-Dual [3] (setting [4]), 0.0886 in the assay on RAW-Dual [3] (setting [5]) and 0.27 in the assay with RAW-Dual [3] (setting [6]).

Regarding `Cc1ccc(C(=O)N(CCCN)C(c2nc3cc(Cl)ccc3c(=O)n2Cc2ccccc2)C(C)C)cc1` (configuration not stated), the “NF-kB SEAP reporter activity” value came to 1.41 in the assay with RAW-Dual [2] (setting [9]) and 0.878 in the assay on RAW-Dual [2] (setting [10]).

The record behind these values is the supplement of paper PMC10037445.
